Growth inhibition data for 21 compounds are collected here from PubChem BioAssay (NCI).

Compounds without any hit were thinned out: in the full panel of roughly 79,000, 15% have a hit. Values without a mark were called inactive. The source made the active and inactive calls. Rule as the data show it: active = growth inhibition above about 70%; inactive = the rest.

The nature of assay [1]: NCI Yeast Anticancer Drug Screen. Data for the rad50 strain (AID 155).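 Also: 0% = growth of vehicle-only cultures of the same strain.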 The settings on record: S. cerevisiae rad50 strain growth inhibition; at 50.0 µM; active compounds read high. In a few lines: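 Genetically altered yeast (DNA repair pathway); compound treatment; growth inhibition vs vehicle ctrl.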
The nature of assay [2]: NCI Yeast Anticancer Drug Screen. Data for the mec2-1 strain (AID 157). The settings on record: S. cerevisiae mec2-1 strain, at 50.0 µM, active compounds read high. In a few lines:
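Cells of the genetically defined mec2-1 yeast strain are incubated with test compound. Inhibition of growth is calculated against vehicle-treated controls.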

Assay [3] in a line: NCI Yeast Anticancer Drug Screen. Data for the sgs1 mgt1 strain (AID 161).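 Also: 0% = growth of cultures given vehicle only.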 Conditions: S. cerevisiae sgs1 mgt1 strain, at 50.0 µM, active compounds read high. In a few lines: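 Inhibition of yeast growth, normalised to vehicle-treated controls, is reported for a strain bearing genetic alterations in DNA damage repair.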
Assay [4] in a line: NCI Yeast Anticancer Drug Screen. Data for the cln2 rad14 strain (AID 165).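 Also: 0% = growth equal to vehicle treated cultures.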 The settings on record: S. cerevisiae cln2 rad14 strain, at 50.0 µM, active compounds read high. Put shortly:
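The screen exposed genetically defined yeast (cln2 rad14) to test compounds and scored growth inhibition relative to vehicle-treated controls.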

Assay [5] is described as follows: NCI Yeast Anticancer Drug Screen. Data for the bub3 strain (AID 167). The settings on record: S. cerevisiae bub3 mutant strain, at 50.0 µM, active compounds read high. In a few lines: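 Yeast carrying a defined mutation is treated with each compound, and growth is compared with that of vehicle-exposed cells to give inhibition.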
A short description of assay [6]: NCI Yeast Anticancer Drug Screen. Data for the mlh1 rad18 strain (AID 175). Conditions: S. cerevisiae mlh1 rad18 strain growth inhibition; at 50.0 µM; active compounds read high. Put shortly: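 Compound-treated yeast growth, normalised to vehicle controls. Strain bears defined DNA repair mutations.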

Consider `CCOC(=O)C(C)(C)/C=C\C(Cl)=C(Cl)Cl`, for which the growth inhibition in assay [1] was 4.1%; in assay [2], 4.2%; in assay [3], 8.75%; in assay [4], 4.25%; in assay [5] it was 19.2%; in assay [6], -34.5%.
As for `O=C(NCc1cccs1)OC1CC2CCC1C2` (stereo unspecified), the growth inhibition is 1.6% in assay [1]; -7.45% in assay [2]; 10.8% in assay [3]; -14.8% in assay [4]; -8% in assay [5]; 20.4% in assay [6].
Take `COC(=O)c1ccccc1NC(=O)/C(=N\NC(C)(C)C)C(C#N)c1nc(-c2ccc([N+](=O)[O-])cc2)cs1` (stereo unspecified): the growth inhibition is -4.35% in assay [1]; 14% in assay [2]; -0.6% in assay [3]; 18.6% in assay [4]; 26.1% in assay [5]; -8.3% in assay [6].
On to `COc1cc2c(cc1C/C=C/c1cc(OC)c(OC)c(OC)c1)OCO2`, for which the growth inhibition is -1.95% in assay [1]; -3.1% in assay [2]; 22.8% in assay [3]; -1.65% in assay [4]; 8.55% in assay [5]; 12.2% in assay [6].
`COC(=O)C1=C(O)c2cc(-c3ccccc3)c(-c3ccccc3)c(C#N)c2NC(=O)C1`: the growth inhibition in assay [1] was 32.5%; in assay [2] it was 23.9%; in assay [3] it was 12.9%; in assay [4], 11.1%; in assay [5] it was -4.25%; in assay [6], 30.4%.
Regarding `Cc1cc(O)c([N+](=O)[O-])cc1C`, the growth inhibition is -8.05% in assay [1]; -1.85% in assay [2]; -15.2% in assay [3]; -1.75% in assay [4]; 3.75% in assay [5]; -3.55% in assay [6].
Regarding `CC(C)(C)c1ccc(OS(=O)(=O)c2ccc(Cl)c(Cl)c2)cc1`, the growth inhibition was 0.4% in assay [1]; 17.4% in assay [2]; 0.35% in assay [3]; 31.6% in assay [4]; 6.8% in assay [5]; -4.85% in assay [6].
In the case of `CN(C)CCN1C(=O)c2c(c3cccn3c3c2cnn3-c2ccccc2)C1=O`, the growth inhibition was 36.8% in assay [1]; 12.1% in assay [2]; 34% in assay [3]; -43% in assay [4]; 4.9% in assay [5]; 32.6% in assay [6].
Consider `CN(C)CCCc1cccc2[nH]c3c(c12)CN(C)CC3`, for which the growth inhibition in assay [1] was 22%; in assay [2] it was -5%; in assay [3], 23.6%; in assay [4] it was 7.85%; in assay [5], 7.45%; in assay [6], -26%.
For the compound `CCOC(=O)C1(C)OC1c1ccc([N+](=O)[O-])cc1` (stereo unspecified), the growth inhibition was -16.3% in assay [1]; 5.45% in assay [2]; -4.5% in assay [3]; -15.6% in assay [4]; -9.85% in assay [5]; -9.85% in assay [6].
Consider `NC(=O)c1ccc(I)cc1`, for which the growth inhibition in assay [1] is 1.75%; in assay [2], 9.3%; in assay [3] it was 4%; in assay [4] it was -30.1%; in assay [5] it was -37%; in assay [6] it was 8.25%.
Take `C[N+](C)(N)c1nc(N)c(C#N)c(C#N)c1C#N`: the growth inhibition in assay [1] was 13.6%; in assay [2], -18.7%; in assay [3], -10.9%; in assay [4] it was -24.4%; in assay [5], 5.1%; in assay [6], 13.8%.
For `Nc1nnc2nc(CC(=O)c3ccccc3[N+](=O)[O-])c(CC(=O)c3ccccc3[N+](=O)[O-])nn12`, the growth inhibition is 1% in assay [1]; 6.05% in assay [2]; 18.1% in assay [3]; -13.3% in assay [4]; -27.4% in assay [5]; 8.8% in assay [6].
In the case of `Cc1ncc2c(n1)CCC1=C2OS(=O)(=O)CC1N(C)C` (stereo unspecified), the growth inhibition was -24.1% in assay [1]; -0.45% in assay [2]; -3.3% in assay [3]; 1.6% in assay [4]; -10.1% in assay [5]; -22.4% in assay [6].
For the compound `O=C(OCc1ccccc1)C1(O)CCCCC1`, the growth inhibition in assay [1] is -5.6%; in assay [2], -16.2%; in assay [3], -6.25%; in assay [4], -2.7%; in assay [5], -5%; in assay [6], -7.4%.
On to `CCOC(=O)C(CC(Nc1ccccc1)(c1ccccc1)c1ccccc1)c1ccccc1` (stereo unspecified), for which the growth inhibition is 21.9% in assay [1]; -8.3% in assay [2]; 4.65% in assay [3]; -35.5% in assay [4]; -3.45% in assay [5]; -0.65% in assay [6].
For `COc1cccc(C(c2cc3c(cc2O)OCO3)N2CCOCC2)c1O` (stereo unspecified), the growth inhibition in assay [1] was 15.9%; in assay [2], 30.6%; in assay [3], 51.4%; in assay [4], 8.7%; in assay [5] it was 1.35%; in assay [6], 77.4% (active).
Consider `O=C(O)C#Cc1ccccc1`, for which the growth inhibition in assay [1] is 25.7%; in assay [2] it was -27.9%; in assay [3] it was -1.8%; in assay [4], 2.6%; in assay [5], -23.2%; in assay [6] it was 0.3%.
On to `O=S1(=O)CC(N2CCCCC2)C=C(c2ccccc2)O1` (stereo unspecified), for which the growth inhibition in assay [1] was 37.1%; in assay [2], 0.25%; in assay [3], 14.3%; in assay [4] it was 15.2%; in assay [5], 12.7%; in assay [6] it was 34.2%.
On to `CC(C)(C)OC[C@H](O)CC#N`, for which the growth inhibition was -8.2% in assay [1]; -61.4% in assay [2]; -36.1% in assay [3]; -20.4% in assay [4]; -30.8% in assay [5]; -26.4% in assay [6].
In the case of `O=C(Nc1ncc([N+](=O)[O-])s1)c1cc(Cl)cc(Cl)c1`, the growth inhibition in assay [1] was 60.5%; in assay [2] it was 61%; in assay [3], 77.9% (active); in assay [4], 53%; in assay [5], 57.5%; in assay [6] it was 74.3% (active).
